From PubChem BioAssay (NCI)
Compounds without any hit were thinned out: in the full panel of roughly 79,000, 15% have a hit. Active and inactive are the calls of the source. Rule as the data show it: active = growth inhibition above about 70%; inactive = the rest.

Key:
[1] = NCI Yeast Anticancer Drug Screen. Data for the rad52 strain (AID 147);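 also: 0% = growth of vehicle-treated control cultures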; conditions: S. cerevisiae rad52 mutant growth inhibition, stronger effect = higher value
Procedure, shortened: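 DNA repair-defective yeast; compound exposure; growth scored against vehicle controls.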

[2] = NCI Yeast Anticancer Drug Screen. Data for the wt1 strain (AID 149);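 also: 0% = growth of vehicle-treated wt1 cultures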; conditions: S. cerevisiae wt1 strain (SPY 50644) growth inhibition, stronger effect = higher value
Procedure, shortened: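 Each compound is tested on wt1 yeast and the loss of growth versus vehicle gives the inhibition value.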

[3] = NCI Yeast Anticancer Drug Screen. Data for the rad50EPP+ strain (AID 151);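 also: 0% = growth of vehicle-treated control cultures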; conditions: S. cerevisiae rad50 mutant strain, stronger effect = higher value
Procedure, shortened: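 rad50EPP+ yeast treated with test compounds. Readout: growth vs vehicle control.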

[4] = NCI Yeast Anticancer Drug Screen. Data for the mgt1 strain (AID 153); conditions: S. cerevisiae mgt1 mutant growth inhibition, stronger effect = higher value
Procedure, shortened: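 Growth inhibition relative to vehicle controls was scored for the mgt1 yeast strain after compound exposure.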

[5] = NCI Yeast Anticancer Drug Screen. Data for the rad50 strain (AID 155);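 also: 0% = growth of vehicle-only cultures of the same strain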; conditions: S. cerevisiae rad50 strain growth inhibition, stronger effect = higher value
Procedure, shortened: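 Vehicle-treated cultures provide the reference for the growth inhibition reported for compound-exposed, repair-deficient yeast.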

[6] = NCI Yeast Anticancer Drug Screen. Data for the mec2-1 strain (AID 157); conditions: S. cerevisiae mec2-1 strain, stronger effect = higher value
Procedure, shortened: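 Growth inhibition is read against vehicle-treated controls after compound exposure of the mec2-1 yeast strain, which is defective in DNA damage repair or cell cycle control.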

[7] = NCI Yeast Anticancer Drug Screen. Data for the sgs1 mgt1 strain (AID 161);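 also: 0% = growth of cultures given vehicle only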; conditions: S. cerevisiae sgs1 mgt1 strain, stronger effect = higher value
Procedure, shortened: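 Yeast cells carrying a defined DNA-repair defect were exposed to test compounds. Growth inhibition was measured relative to vehicle-treated controls.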

[8] = NCI Yeast Anticancer Drug Screen. Data for the CLN2oe strain (AID 163);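 also: 0% = growth of vehicle-only control cultures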; conditions: S. cerevisiae CLN2oe strain, stronger effect = higher value
Procedure, shortened: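 Compound-treated yeast; growth vs vehicle ctrl = % inhibition. Genetically altered strain (cell-cycle control).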

[9] = NCI Yeast Anticancer Drug Screen. Data for the cln2 rad14 strain (AID 165);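 also: 0% = growth equal to vehicle treated cultures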; conditions: S. cerevisiae cln2 rad14 strain, stronger effect = higher value
Procedure, shortened: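 Growth inhibition, relative to vehicle-treated controls, is the read-out. The test organism is a yeast strain with defined genetic alterations, cln2 rad14.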

[10] = NCI Yeast Anticancer Drug Screen. Data for the bub3 strain (AID 167); conditions: S. cerevisiae bub3 mutant strain, stronger effect = higher value
Procedure, shortened: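 Mutant yeast screening strain plus compound; vehicle-treated cultures serve as the 0% inhibition reference.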

[11] = NCI Yeast Anticancer Drug Screen. Data for the wt2 strain (AID 169); conditions: S. cerevisiae wt2 strain growth inhibition, stronger effect = higher value
Procedure, shortened: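 Compound exposure of yeast; growth compared with vehicle controls; inhibition reported.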

[12] = NCI Yeast Anticancer Drug Screen. Data for the mlh1 strain (AID 171);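 also: 0% = growth of vehicle-treated control cultures of the same strain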; conditions: S. cerevisiae mlh1 strain growth inhibition, stronger effect = higher value
Procedure, shortened: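 Compounds are applied to a genetically altered yeast strain, and its growth is compared with that of vehicle-treated cultures to give percent inhibition.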

[13] = NCI Yeast Anticancer Drug Screen. Data for the sgs1 strain (AID 173);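 also: 0% = growth of vehicle-only control cultures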; conditions: S. cerevisiae sgs1 mutant, stronger effect = higher value
Procedure, shortened: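 Compounds applied to genetically altered yeast; growth compared with vehicle-treated cultures to give % inhibition.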

[14] = NCI Yeast Anticancer Drug Screen. Data for the mlh1 rad18 strain (AID 175); conditions: S. cerevisiae mlh1 rad18 strain growth inhibition, stronger effect = higher value
Procedure, shortened: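 Cells of a genetically altered yeast strain, deficient in DNA damage repair, were treated with compound. Their growth was then compared with that of vehicle-treated cultures to give inhibition.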

[15] = NCI Yeast Anticancer Drug Screen. Data for the rad18 strain (AID 177); conditions: S. cerevisiae rad18 mutant growth inhibition, stronger effect = higher value
Procedure, shortened: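 Compounds are applied to a repair-deficient yeast strain, and growth is compared with that of vehicle-treated cultures to give percent inhibition.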

[16] = at 5.0 µM (retest, dose inferred, filed as 0.5)
[17] = at 50.0 µM (retest, dose inferred, filed as 5.0)

Measured: growth inhibition

NC(=S)N/N=C\c1nccc2ccccc12
active: [1]; at 33.0 µM 95% | [1]; at 100.0 µM 99% | [2]; at 33.0 µM 76% | [2]; at 100.0 µM 99% | [3]; at 100.0 µM 97% | [4]; at 33.0 µM 97% | [4]; at 100.0 µM 99% | [5]; at 33.0 µM 97% | [5]; [17] 96% | [5]; at 50.0 µM 99% | [5]; at 100.0 µM 97% | [6]; at 11.0 µM 97% | [6]; at 33.0 µM 99% | [6]; [17] 98% | [6]; at 50.0 µM 99.5% | [6]; at 100.0 µM 99% | [7]; [17] 98% | [7]; at 50.0 µM 99% | [8]; at 33.0 µM 96% | [8]; at 100.0 µM 99% | [9]; [17] 97% | [9]; at 50.0 µM 97.5% | [10]; at 33.0 µM 96% | [10]; [17] 97% | [10]; at 50.0 µM 99.2% | [10]; at 100.0 µM 97% | [11]; at 33.0 µM 97% | [11]; at 100.0 µM 99% | [12]; at 33.0 µM 97% | [12]; at 100.0 µM 99% | [13]; at 33.0 µM 99% | [13]; at 100.0 µM 99% | [14]; [17] 96% | [14]; at 50.0 µM 98.4% | [15]; at 33.0 µM 97% | [15]; at 100.0 µM 99%
inactive: [1]; at 1.2 µM -10% | [1]; at 3.7 µM -3% | [1]; at 11.0 µM 40% | [2]; at 1.2 µM -6% | [2]; at 3.7 µM -7% | [2]; at 11.0 µM 16% | [3]; at 1.2 µM 1% | [3]; at 3.7 µM -1% | [3]; at 11.0 µM -16% | [3]; at 33.0 µM 27% | [4]; at 1.2 µM -2% | [4]; at 3.7 µM -6% | [4]; at 11.0 µM 21% | [5]; at 1.2 µM -5% | [5]; at 3.7 µM -3% | [5]; [16] -151% | [5]; at 11.0 µM 46% | [6]; at 1.2 µM 4% | [6]; at 3.7 µM 46% | [6]; [16] 50% | [7]; [16] -64% | [8]; at 1.2 µM 0% | [8]; at 3.7 µM -11% | [8]; at 11.0 µM 35% | [9]; [16] -99% | [10]; at 1.2 µM -9% | [10]; at 3.7 µM -15% | [10]; [16] -107% | [10]; at 11.0 µM 26% | [11]; at 1.2 µM -5% | [11]; at 3.7 µM -4% | [11]; at 11.0 µM 14% | [12]; at 1.2 µM 3% | [12]; at 3.7 µM -9% | [12]; at 11.0 µM 34% | [13]; at 1.2 µM -3% | [13]; at 3.7 µM 6% | [13]; at 11.0 µM 50% | [14]; [16] -135% | [15]; at 1.2 µM -1% | [15]; at 3.7 µM 3% | [15]; at 11.0 µM 39%

Cc1ccc(N)c(S)c1
active: [1]; at 33.0 µM 88% | [1]; at 100.0 µM 97% | [2]; at 33.0 µM 75% | [2]; at 100.0 µM 99% | [3]; at 11.0 µM 76% | [3]; at 33.0 µM 95% | [3]; at 100.0 µM 91% | [4]; at 33.0 µM 98% | [4]; at 100.0 µM 99% | [5]; at 33.0 µM 91% | [5]; [17] 77% | [5]; at 100.0 µM 94% | [6]; at 33.0 µM 96% | [6]; [17] 75% | [6]; at 100.0 µM 98% | [7]; at 50.0 µM 80.3% | [8]; at 33.0 µM 93% | [8]; at 100.0 µM 99% | [10]; at 33.0 µM 98% | [10]; [17] 92% | [10]; at 50.0 µM 81.5% | [10]; at 100.0 µM 98% | [11]; at 33.0 µM 93% | [11]; at 100.0 µM 99% | [12]; at 33.0 µM 98% | [12]; at 100.0 µM 97% | [13]; at 33.0 µM 98% | [13]; at 100.0 µM 98% | [14]; [17] 95% | [14]; at 50.0 µM 92.2% | [15]; at 100.0 µM 90%
inactive: [1]; at 1.2 µM -56% | [1]; at 3.7 µM -52% | [1]; at 11.0 µM -12% | [2]; at 1.2 µM -23% | [2]; at 3.7 µM -29% | [2]; at 11.0 µM -19% | [3]; at 1.2 µM -49% | [3]; at 3.7 µM -39% | [4]; at 1.2 µM -11% | [4]; at 3.7 µM -13% | [4]; at 11.0 µM 15% | [5]; at 1.2 µM -34% | [5]; at 3.7 µM -27% | [5]; [16] 1% | [5]; at 11.0 µM -4% | [5]; at 50.0 µM 10.4% | [6]; at 1.2 µM -24% | [6]; at 3.7 µM -15% | [6]; [16] -19% | [6]; at 11.0 µM -9% | [6]; at 50.0 µM 36.3% | [7]; [16] -1% | [7]; [17] 36% | [8]; at 1.2 µM -15% | [8]; at 3.7 µM -3% | [8]; at 11.0 µM 13% | [9]; [16] 35% | [9]; [17] 63% | [9]; at 50.0 µM -1.5% | [10]; at 1.2 µM -35% | [10]; at 3.7 µM -11% | [10]; [16] 15% | [10]; at 11.0 µM 48% | [11]; at 1.2 µM -48% | [11]; at 3.7 µM -25% | [11]; at 11.0 µM -4% | [12]; at 1.2 µM -19% | [12]; at 3.7 µM -3% | [12]; at 11.0 µM 26% | [13]; at 1.2 µM -29% | [13]; at 3.7 µM -34% | [13]; at 11.0 µM 14% | [14]; [16] 20% | [15]; at 1.2 µM -48% | [15]; at 3.7 µM -37% | [15]; at 11.0 µM -22% | [15]; at 33.0 µM 42%

COC(=O)c1ccc(NCC2=CC(=O)C=CC2=O)cc1O
active: [1]; at 11.0 µM 80% | [1]; at 33.0 µM 97% | [1]; at 100.0 µM 92% | [2]; at 33.0 µM 97% | [2]; at 100.0 µM 93% | [3]; at 11.0 µM 89% | [3]; at 33.0 µM 97% | [3]; at 100.0 µM 92% | [5]; at 11.0 µM 75% | [5]; at 33.0 µM 95% | [5]; [17] 96% | [5]; at 50.0 µM 91% | [5]; at 100.0 µM 93% | [6]; at 11.0 µM 70% | [6]; at 33.0 µM 97% | [6]; [17] 98% | [6]; at 50.0 µM 93.2%
inactive: [1]; at 1.2 µM 13% | [1]; at 3.7 µM 34% | [2]; at 1.2 µM -14% | [2]; at 3.7 µM 2% | [2]; at 11.0 µM 68% | [3]; at 1.2 µM 17% | [3]; at 3.7 µM 63% | [5]; at 1.2 µM 12% | [5]; at 3.7 µM 32% | [5]; [16] 12% | [6]; at 1.2 µM -2% | [6]; at 3.7 µM 17% | [6]; [16] 13%
